# Measurements from the supplement of paper PMC6555819.
# Legend:
# Experiment in all cases: PBM binding z-score (relative to random genomic background probes); higher = stronger binding; sequences stand for … in GC…GCGATTGACAGCGTAGAATGAAGG
# [1] = test system: FXR:RXRa (NR concentration 270 nM, RXRa partner concentration 90 nM)
# Summary of the method: (§1)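 Scanned fluorescence from custom Agilent 4×180K protein-binding microarrays was regression-normalized. Binding z-scores use random background probes as reference. Ligand-free nuclear receptor dimers were incubated on the arrays for 1 h and detected with antibodies against each partner (one per run).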
# [2] = test system: LXRa:RXRa (NR concentration 270 nM, RXRa partner concentration 90 nM)
# Summary of the method: as §1
# [3] = test system: LXRa homodimer (NR concentration 270 nM)
# Summary of the method: as §1
# [4] = test system: LXRb:RXRa (NR concentration 270 nM, RXRa partner concentration 90 nM)
# Summary of the method: as §1
# [5] = test system: LXRb homodimer (NR concentration 270 nM)
# Summary of the method: as §1
# [6] = test system: PPARa:RXRa (NR concentration 270 nM, RXRa partner concentration 90 nM)
# Summary of the method: as §1
# [7] = test system: PPARg:RXRa (NR concentration 180 nM, RXRa partner concentration 90 nM)
# Summary of the method: as §1
# [8] = test system: PPARg:RXRa 270nM:90nM, anti-RXR (NR concentration 270 nM, RXRa partner concentration 90 nM)
# Summary of the method: as §1
# [9] = test system: PPARg:RXRa 30nM:10nM, anti-RXR (NR concentration 30 nM, RXRa partner concentration 10 nM)
# Summary of the method: as §1
# [10] = test system: PPARg:RXRa 90nM:30nM, anti-RXR (NR concentration 90 nM, RXRa partner concentration 30 nM)
# Summary of the method: as §1
# [11] = test system: PPARg:RXRa DBDmut IVT, anti-RXR (DBD mutation: RXRa K156A/R161A, NR concentration 270 nM, RXRa partner concentration 90 nM)
# Summary of the method: as §1
# [12] = test system: PPARg:RXRa IVT, anti-PPARg (NR concentration 270 nM, RXRa partner concentration 90 nM)
# Summary of the method: as §1
# [13] = test system: PPARg DBDmut:RXRa IVT, anti-PPARg (DBD mutation: PPARg1 K132A/R137A, NR concentration 270 nM, RXRa partner concentration 90 nM)
# Summary of the method: as §1
# [14] = test system: PPARg DBDmut IVT, anti-PPARg (DBD mutation: PPARg1 K132A/R137A, NR concentration 270 nM)
# Summary of the method: as §1
# [15] = test system: PPARg homodimer (NR concentration 180 nM)
# Summary of the method: as §1
# [16] = test system: PXR:RXRa (NR concentration 270 nM, RXRa partner concentration 90 nM)
# Summary of the method: as §1
# [17] = test system: PXR homodimer (NR concentration 270 nM)
# Summary of the method: as §1
# [18] = test system: RARa:RXR (NR concentration 270 nM, RXRa partner concentration 90 nM)
# Summary of the method: as §1
# [19] = test system: RARa homodimer (NR concentration 270 nM)
# Summary of the method: as §1
# [20] = test system: RARb:RXRa (NR concentration 270 nM, RXRa partner concentration 90 nM)
# Summary of the method: as §1
Sequence,PBM binding z-score [1],PBM binding z-score [2],PBM binding z-score [3],PBM binding z-score [4],PBM binding z-score [5],PBM binding z-score [6],PBM binding z-score [7],PBM binding z-score [8],PBM binding z-score [9],PBM binding z-score [10],PBM binding z-score [11],PBM binding z-score [12],PBM binding z-score [13],PBM binding z-score [14],PBM binding z-score [15],PBM binding z-score [16],PBM binding z-score [17],PBM binding z-score [18],PBM binding z-score [19],PBM binding z-score [20]
TATACAGGGTCAAGGGCCAGAGTACGAATGTCGA,6.63,5.65,1.91,4.4,2.42,5.8,7.15,6.47,3.84,5.91,2.4,4.69,2.98,1.83,3.27,3.99,0.571,4.97,1.16,4.61
AGTCAAAGTTCTGGACGAGGTAACGTAAAGCACG,-0.243,-0.501,-0.429,-0.322,-0.689,0.00286,0.557,0.0282,-0.285,0.00624,-0.983,0.272,0.288,0.0438,-0.146,-0.238,-0.479,0.0945,0.0553,0.168
ATCTCTAGGTAACAAGTTCAGTGACAGAGAGGAC,0.767,0.889,0.72,0.57,0.85,1.52,1.61,2.21,0.948,1.88,3.59,3.2,1.48,1.17,1.56,1.61,1.61,1.11,1.47,1.81
AGTTAAAGTTCACTAGGTAACGTAAGATTCAGCT,4.84,4.91,3.45,2.98,1.1,4.57,6.24,5.79,2.62,4.52,2.6,4.69,1.44,1.19,2.19,3.54,2.11,2.66,1.6,4.51
AGTCAAAGTTCACTATGTAACGTAAGATTCAGCT,4.61,4.75,2.99,3.02,1.03,3.85,5.87,5.38,2.49,4.66,0.152,2.39,1.02,0.578,1.55,3.59,1.72,2.7,0.755,4.57
TCATATAGGTAATACAGGTGAAATTCGGCATCTA,1.05,1.37,0.75,1.17,0.147,1.96,1.65,2.53,3.85,3.09,3.87,2.95,1.39,1.39,1.02,0.776,0.431,1.2,1.76,0.602
CAAACTAGGTCACGAAAGGTCGAAGTCGAATGAC,5.94,6.62,2.69,5.17,0.867,6.03,9.65,7.81,5.91,8.11,8.79,9.21,6.19,3.15,3.9,5.95,1,5.45,1.66,4.86
